We go through five compounds from PubChem BioAssay.

SMILES strings stand for the structures. Records with an inconclusive call do not appear. Activity calls are given as the source filed them. Unless noted, the rule behind the calls is not given here.

The nature of assay [1]: compounds altering circadian rhythm period length – cell-based, LOPAC library, luminescence reporter (AID 2774).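 Note: values are relative to mean of DMSO wells on each plate.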 Conditions: circadian reporter cells, at 7 µM, actives lie on both sides.
Assay [2] can be described thus: compounds altering viability of human ES cells (AID 493140).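 Note: cells exposed to compounds for four days before counting.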 The note with it: human embryonic stem cell survival screen; stronger effect = higher value.
Assay [3] deals with Hepatitis C virus NS3 helicase. Kind of assay: blockers of NS3h binding to ssDNA – biochemical, fluorescence polarization, LOPAC1280 library, primary screen (AID 687035; in the data active = inhibition above about 37%). The note with it: Purified HCV NS3 helicase, Cy5-dT15 ssDNA binding fluorescence polarization; stronger effect = higher value; concentration not given here.
Assay [4] is described as follows: compounds altering Cy5-DNA-NS3h complex signal – biochemical, LOPAC1280, artefact control for HCV NS3 helicase inhibitor project (AID 687037). Conditions: Cy5-DNA-NS3h complex fluorescence interference counterscreen.
The nature of assay [5]: viability loss in pontine glioma line – cell-based, JHH-DIPG-1, MIPE4.0, CellTiter-Glo, qHTS, dose response (AID 1347062; cut-off not given, nearly all actives have AC50 up to about 27 µM;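 for AC50: cells exposed to compound for two days before readout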). Conditions: JHH-DIPG-1 viability, CellTiter-Glo ATP luminescence.
Assay [6] can be described thus: viability loss in pontine glioma line – cell-based, SU-DIPG-XXV, MIPE5.0, CellTiter-Glo, qHTS, dose response (AID 1347065; cut-off not given, nearly all actives have AC50 up to about 26 µM;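 note: cells exposed to compound for 48 hours before ATP readout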). Conditions: CellTiter-Glo ATP luminescence.
Assay [7] in a line: growth inhibition of DIPG cells – cell-based, MIPE4.0 library, CellTiter-Glo luminescence, qHTS (AID 1347066; cut-off not given, nearly all actives have AC50 up to about 30 µM;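 note: cells exposed to compound for 48 hours before readout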). The note with it: SU-DIPG-VI viability, CellTiter-Glo ATP luminescence.
Assay [8] in a line: blockers of cellular phospholipid synthesis – cell-based, LOPAC library, screen 4, primary screen (AID 1347384). The note with it: animal cells, phospholipid biosynthesis inhibition screen; at 10 µM.
Assay [9] deals with Mitogen-activated protein kinase 7 (Homo sapiens) (UniProt Q13164). In words: Gal4-ERK5 driven luciferase induction – cell-based, HTS, primary screen (AID 1508626;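 active = luciferase signal above three times the same-plate solvent-only control wells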;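 note: luciferase driven by Gal4-ERK5 fusion binding five Gal4 sites before minimal TATA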). Conditions: HeLa Gal4-ERK5 transactivation, 18 h, at 5 µM, stronger effect = higher value.
Mitogen-activated protein kinase 7 (Homo sapiens), sequence (Q13164 whole entry, looked up, the tested form may be a part): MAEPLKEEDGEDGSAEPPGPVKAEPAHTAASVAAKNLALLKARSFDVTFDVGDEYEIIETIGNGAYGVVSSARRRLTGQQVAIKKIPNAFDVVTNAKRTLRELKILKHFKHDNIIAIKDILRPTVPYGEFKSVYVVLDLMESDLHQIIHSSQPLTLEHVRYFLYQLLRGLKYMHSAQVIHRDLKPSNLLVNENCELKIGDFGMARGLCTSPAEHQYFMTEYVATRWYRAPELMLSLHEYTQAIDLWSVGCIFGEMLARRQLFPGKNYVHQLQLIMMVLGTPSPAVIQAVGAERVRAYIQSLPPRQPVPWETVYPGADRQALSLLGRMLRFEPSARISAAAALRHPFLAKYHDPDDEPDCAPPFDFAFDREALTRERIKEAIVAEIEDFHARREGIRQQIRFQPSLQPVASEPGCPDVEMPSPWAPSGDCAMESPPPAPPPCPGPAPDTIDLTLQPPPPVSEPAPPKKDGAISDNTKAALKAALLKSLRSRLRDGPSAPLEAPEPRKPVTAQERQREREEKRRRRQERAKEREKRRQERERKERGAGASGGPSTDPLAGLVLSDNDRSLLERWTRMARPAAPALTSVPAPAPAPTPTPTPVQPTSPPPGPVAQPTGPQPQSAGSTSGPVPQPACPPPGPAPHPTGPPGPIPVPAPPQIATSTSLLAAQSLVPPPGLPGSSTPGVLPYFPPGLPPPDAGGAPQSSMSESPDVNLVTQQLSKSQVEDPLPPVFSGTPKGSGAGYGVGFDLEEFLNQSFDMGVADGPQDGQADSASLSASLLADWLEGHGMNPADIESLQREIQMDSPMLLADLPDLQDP
A short description of assay [10]: compounds altering HSF1 focus formation in cells – imaging, Selleck Cancer Library (AID 1347162; in the data active = plate-normalised HSF1 focus index below about 0.46). Conditions: human cells, HSF1 nuclear foci imaging, at 10 µM; SSMD: measured here: HSF1 foci SSMD mean; cell count: measured here: cell number; plate-normalised HSF1 focus index: stronger effect = lower value.
Assay [11] is described as follows: viability loss in pontine glioma line – cell-based, SU-DIPG-XIII, MIPE5.0, CellTiter-Glo, qHTS, dose response (AID 1347064; cut-off not given, nearly all actives have AC50 up to about 23 µM). Conditions: CellTiter-Glo ATP luminescence.
Assay [12] in a line: growth inhibition, single agent or in combination, cell-based, chromothripsis tumors, cisplatin or BGB combos (AID 1671449; in the data active = inhibition above about 80%;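 note: cells exposed for 96 hours; 0% = vehicle DMSO and 100% = killing by high DMSO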). Conditions: LFS_MB_P medulloblastoma cells.
Assay [13] in a line: growth inhibition, single agent and combos, cell-based, chromothripsis tumors, cisplatin or BGB combos (AID 1671450; in the data active = inhibition above about 80%;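 note: cells exposed to compound for four days; 0% = vehicle DMSO and 100% = cell killing by high DMSO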). Conditions: HDN33 neuroblastoma cells, stronger effect = higher value.
Assay [14] can be described thus: growth inhibition, single agents and combos, ICB984, cell-based, cisplatin or BGB combos, synergistic combos for chromothripsis tumors (AID 1671451).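 Note: cells exposed for 96 hours before readout; 0% = vehicle DMSO and 100% = killing by high DMSO.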 Conditions: ICB984 medulloblastoma cells, drug combinations, stronger effect = higher value.
Assay [15] can be described thus: growth inhibition, single agents and combos, HTB85, cell-based, BGB or cisplatin IC20 combos, synergistic combos for chromothripsis tumors (AID 1671453; in the data active = inhibition above about 80%;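 note: cells exposed for 96 hours before readout; 0% = vehicle DMSO and 100% = high DMSO killing control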). Conditions: HTB85 osteosarcoma cells, drug combinations, stronger effect = higher value.
A short description of assay [16]: growth inhibition, MDA-MB-436, cell-based, BGB or cisplatin combos, synergistic combos for chromothripsis tumors (AID 1671458).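 Note: cells exposed for 96 hours; 0% = vehicle DMSO and 100% = killing by high DMSO.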 The note with it: MDA-MB-436 breast carcinoma growth inhibition, drug combinations, stronger effect = higher value.
The nature of assay [17]: BT084 cell growth, single and combined drugs, ICGC_MB145, cisplatin and BGB IC40 combos (AID 1671461; in the data active = inhibition above about 80%;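 note: cells exposed to drugs for 96 hours; 0% = vehicle DMSO and 100% = high DMSO full killing control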). The note with it: BT084 medulloblastoma cells, drug combinations, stronger effect = higher value.
The nature of assay [18]: RCMB18 cell growth, single agent and combined, cisplatin and BGB IC40 combos (AID 1671462; in the data active = inhibition above about 80%;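 note: cells exposed to compound for four days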). Conditions: RCMB18 medulloblastoma cells, stronger effect = higher value.
Assay [19] can be described thus: CRL1545 cell growth, single agent and combined, cisplatin and BGB IC20 combos (AID 1671464; in the data active = inhibition above about 80%;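 note: cells exposed to compound for 96 hours before readout; 0% = vehicle DMSO and 100% = high DMSO killing control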). Conditions: CRL1545 osteosarcoma cells, stronger effect = higher value.
The mark [20] stands for this setting: measured here: with BGB IC20 combination, at 0.5 µM.
The mark [21] stands for this setting: measured here: with cisplatin IC20 combination, at 0.5 µM.

Turning to `CC#C[C@]1(O)CC[C@H]2[C@@H]3CCC4=CC(=O)CCC4=C3[C@@H](c3ccc(N(C)C)cc3)C[C@@]21C`, the period change in assay [1] was 0.39 h (inactive). Also, in assay [2], the survival is 27.7 (inactive). Also, the inhibition in assay [3] was -1% (inactive). Further, the fluorescence ratio (interference) in assay [4] was 0.9 (inactive). In addition, the AC50 in [5] is 235 nM (active); in assay [6], 29500 nM (active); in assay [7], 2960 nM (active). Also, in [8], the result was inactive. Besides, the luciferase signal in [9] was 36 AU (inactive).
Turning to `CC1(CN2CCC(n3c(=O)[nH]c4ccccc43)CC2)OCc2ccccc2-n2cccc21` (centres undefined), the call in assay [5] was inactive. The result in [7] was inactive. In [10], the SSMD was 2.84, the cell count is 7080 and the plate-normalised HSF1 focus index was 1.16 (inactive).
On to `CCN1CCC[C@H]1CNC(=O)c1c(OC)ccc(Br)c1OC`, for which, in assay [2], the survival is 12.3 (inactive).
Same read-out and setting: the result for `Cc1ccc2c(c1)c1c3n2CCNC3CCC1` (centres undefined) reads 11.2 (inactive).
For the compound `C[C@@H](CN1CC(=O)NC(=O)C1)N1CC(=O)NC(=O)C1`, the call in assay [11] and in assay [6] was inactive. The inhibition in assay [12] (at 0.5 µM, stronger effect = higher value) was -25.4% (inactive); in assay [12] (measured here: combination with BGB IC20, at 0.005 µM), 7.12%; in [12] (measured here: combination with BGB IC40, at 0.005 µM), 4.81%; in assay [12] (measured here: combination with BGB IC40, at 0.05 µM), -36.6%; in assay [12] (measured here: combination with cisplatin, at 0.5 µM, stronger effect = higher value), -24.5%; in assay [12] (measured here: combination with cisplatin, at 5 µM, stronger effect = higher value), -14.8%. Moreover, the inhibition in [13] (BGB combo, at 5 µM) is 79.1%; in [13] (at 0.5 µM) it was -24% (inactive); in [13] (cisplatin combo, at 5 µM), -19.4%; in assay [13] (setting [20]), -11.3%; in assay [13] (setting [21]), -36.9%; in assay [13] (single agent, at 5 µM), 13.8%. Also, the inhibition in assay [14] (BGB IC20 combo, at 0.005 µM) is -2.91%; in assay [14] (BGB IC40 combo, at 0.005 µM), -23%; in assay [14] (BGB IC40 combo, at 0.05 µM), 11.5%; in assay [14] (at 0.5 µM) it was -30.5% (inactive); in assay [14] (cisplatin combo, at 0.05 µM), 8.27%; in assay [14] (cisplatin combo, at 0.5 µM), -19.9%. The inhibition in assay [14] (cisplatin combo, at 5 µM) is -27.8%; in assay [14] (measured here: 5 uM single agent, at 5 µM) it was -8.08%; in [15] (at 0.5 µM) it was -26.1% (inactive); in assay [15] (measured here: with BGB IC20, at 0.5 µM) it was -21.1%; in [15] (measured here: with BGB IC20, at 5 µM), -21.1%; in [15] (measured here: with cisplatin IC20, at 0.5 µM), -39.6%. In addition, the inhibition in assay [15] (measured here: with cisplatin IC20, at 5 µM) is -43.4%; in assay [15] (single agent, at 5 µM) it was -10%; in [16] (at 0.5 µM), -7.66% (inactive); in assay [16] (measured here: BGB combination, at 0.5 µM) it was 2.41%; in assay [16] (measured here: BGB combination, at 5 µM) it was -3.41%; in assay [16] (measured here: cisplatin combination, at 0.5 µM), -18.8%. The inhibition was -28.2% in assay [16] (measured here: cisplatin combination, at 5 µM); -9.97% (inactive) in assay [17] (at 0.5 µM); -43.1% in assay [17] (cisplatin combination, at 0.5 µM); -2.65% in [17] (cisplatin combination, at 5 µM); 19.5% in [17] (measured here: BGB IC40 combination 0.05 uM, at 0.05 µM); -11.9% in assay [17] (single agent, at 5 µM). For the same compound, the inhibition in [18] (at 0.5 µM) was -20.1% (inactive); in assay [18] (cisplatin combo, at 5 µM), -55.6%; in [18] (measured here: BGB IC40 combination, at 0.05 µM) it was -8.51%; in assay [18] (measured here: combination with cisplatin, at 0.5 µM), -37.1%; in assay [18] (single agent, at 5 µM) it was -16.8%; in [19] (at 0.5 µM), -44.1% (inactive). Besides, the inhibition in assay [19] (setting [20]) was -33.6%; in assay [19] (setting [21]), -51.8%; in [19] (single agent, at 0.05 µM) it was -57.8%; in [19] (single agent, at 5 µM), -52.7%.
